Experimental data published in PubChem BioAssay (NCI).
About 83,000 compounds went through this panel and 20% of them were active in at least one assay; those are over-represented in the sample as a whole.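 Activity criterion: percent growth below 10, measured after cells in 96-well plates were exposed to a single compound concentration for 48 hours.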 The source made the active and inactive calls.

What was measured:
Assay in all cases: NCI-60 one-dose screen, 48 h (100 = growth as untreated, 0 = no growth, -100 = all killed)
Settings in all cases: 10 µM unless noted
HCT-15 colon = system: HCT-15 colon
HT29 colon = system: HT29 colon
SNB-19 CNS = system: SNB-19 CNS
U251 CNS = system: U251 CNS
PC-3 prostate = system: PC-3 prostate
SK-MEL-5 melanoma = system: SK-MEL-5 melanoma
UACC-62 melanoma = system: UACC-62 melanoma
LOX IMVI melanoma = system: LOX IMVI melanoma
SK-MEL-28 melanoma = system: SK-MEL-28 melanoma
SK-MEL-2 melanoma = system: SK-MEL-2 melanoma
SN12C renal = system: SN12C renal
UO-31 renal = system: UO-31 renal
TK-10 renal = system: TK-10 renal
ACHN renal = system: ACHN renal
CAKI-1 renal = system: CAKI-1 renal
A498 renal = system: A498 renal
CCRF-CEM leukemia = system: CCRF-CEM leukemia
MOLT-4 leukemia = system: MOLT-4 leukemia
EKVX NSCLC = system: EKVX NSCLC

Measured: growth

Fc1ccc(-c2nc(-c3nc4ncccc4[nH]3)cc3c2[nH]c2ccccc23)cc1F
inactive: HCT-15 colon 54.7% | HT29 colon 39.1% | SNB-19 CNS 102% | U251 CNS 81.9% | PC-3 prostate 73.3% | SK-MEL-5 melanoma 28.3% | UACC-62 melanoma 79.9% | LOX IMVI melanoma 48.5% | SK-MEL-28 melanoma 94% | SK-MEL-2 melanoma 83.1% | SN12C renal 72.5% | UO-31 renal 41.9% | TK-10 renal 91.7% | ACHN renal 83% | CAKI-1 renal 92.3% | A498 renal 88.4% | CCRF-CEM leukemia 67.2% | MOLT-4 leukemia 49.8%

COc1cc(-c2nn(-c3cccc(NC(=O)Nc4ccc(Cl)c(Cl)c4)c3)cc2-c2ccncc2)ccc1Cl
inactive: HCT-15 colon 12.7% | SNB-19 CNS 27.2% | SN12C renal 10.6% | UO-31 renal 15.9% | TK-10 renal 10.9% | ACHN renal 11.5% | CAKI-1 renal 16.8%
active: HT29 colon 1.12% | U251 CNS -6.02% | PC-3 prostate -17.6% | SK-MEL-5 melanoma -80% | UACC-62 melanoma -65.1% | LOX IMVI melanoma 1.38% | SK-MEL-28 melanoma 4.96% | SK-MEL-2 melanoma -44.2% | A498 renal -6.82% | CCRF-CEM leukemia -7.9% | MOLT-4 leukemia -11.1%

COc1ccc(-c2ccc(C)n2-c2ccc(-c3nc4cc(Cl)ccc4s3)cc2)cc1
inactive: HCT-15 colon 105% | HT29 colon 100% | SNB-19 CNS 103% | U251 CNS 98.2% | PC-3 prostate 113% | SK-MEL-5 melanoma 97.9% | UACC-62 melanoma 85.2% | LOX IMVI melanoma 95.8% | SK-MEL-28 melanoma 125% | EKVX NSCLC 90.3% | SN12C renal 90.5% | UO-31 renal 85% | TK-10 renal 81.6% | ACHN renal 108% | CAKI-1 renal 79.9% | A498 renal 91.4%

Nc1nnc(-c2ccc3ccccc3c2O)o1
inactive: HCT-15 colon 78.6% | HT29 colon 105% | SNB-19 CNS 97.1% | U251 CNS 90.4% | PC-3 prostate 82.8% | SK-MEL-5 melanoma 94.8% | UACC-62 melanoma 97.5% | LOX IMVI melanoma 85.3% | SK-MEL-28 melanoma 97.8% | SK-MEL-2 melanoma 97.9% | SN12C renal 95.9% | UO-31 renal 61.5% | TK-10 renal 128% | ACHN renal 91.7% | CAKI-1 renal 96.8% | A498 renal 103% | CCRF-CEM leukemia 88.7% | MOLT-4 leukemia 75.5%

COc1ccc(C2C=C(c3ccc(N)cc3)N=C3SC=CN32)cc1OC (centres undefined)
inactive: HCT-15 colon 101% | HT29 colon 103% | SNB-19 CNS 102% | U251 CNS 98.5% | PC-3 prostate 91.4% | SK-MEL-5 melanoma 103% | UACC-62 melanoma 112% | LOX IMVI melanoma 105% | SK-MEL-28 melanoma 113% | SK-MEL-2 melanoma 108% | SN12C renal 105% | UO-31 renal 82.2% | TK-10 renal 98.1% | ACHN renal 99.9% | CAKI-1 renal 101% | A498 renal 108% | CCRF-CEM leukemia 97.7% | MOLT-4 leukemia 90.6%

COc1cc(-c2nn(-c3cccc(NC(=O)Nc4ccc(Cl)c(C(F)(F)F)c4)c3)cc2-c2ccncc2)ccc1Cl
active: HCT-15 colon 9.91% | HT29 colon -0.5% | U251 CNS -20.9% | PC-3 prostate -19% | SK-MEL-5 melanoma -65.3% | UACC-62 melanoma -43.8% | LOX IMVI melanoma 1.06% | SK-MEL-28 melanoma 8.8% | SK-MEL-2 melanoma -57.8% | ACHN renal 9.33% | A498 renal -6.71% | CCRF-CEM leukemia -8.04% | MOLT-4 leukemia -2.38%
inactive: SNB-19 CNS 26.4% | SN12C renal 12.6% | UO-31 renal 11% | TK-10 renal 12.6% | CAKI-1 renal 14.7%

Fc1ccc(CNCCNc2ncnc3c2cnn3-c2ccccc2)cc1
inactive: HCT-15 colon 92.4% | HT29 colon 93.1% | SNB-19 CNS 94.1% | U251 CNS 84% | PC-3 prostate 86.6% | SK-MEL-5 melanoma 87.4% | UACC-62 melanoma 101% | LOX IMVI melanoma 89.4% | SK-MEL-28 melanoma 110% | SK-MEL-2 melanoma 113% | SN12C renal 89.2% | UO-31 renal 62.1% | TK-10 renal 102% | ACHN renal 100% | CAKI-1 renal 87.2% | A498 renal 77.1% | CCRF-CEM leukemia 86.9% | MOLT-4 leukemia 89.1%

O=S(=O)(NCCNc1nccc(-c2c(-c3ccc(O)cc3)nc3sccn23)n1)c1cccc2ccccc12
inactive: HCT-15 colon 100% | HT29 colon 102% | SNB-19 CNS 99.7% | U251 CNS 95.3% | PC-3 prostate 97.5% | SK-MEL-5 melanoma 102% | UACC-62 melanoma 106% | LOX IMVI melanoma 101% | SK-MEL-28 melanoma 111% | SK-MEL-2 melanoma 124% | SN12C renal 97.7% | UO-31 renal 85.1% | TK-10 renal 98.2% | ACHN renal 107% | CAKI-1 renal 99.7% | A498 renal 104% | CCRF-CEM leukemia 97.8% | MOLT-4 leukemia 87.6%

COc1cc(-c2nn(-c3cccc(NC(=O)Nc4cccc(C(F)(F)F)c4)c3)cc2-c2ccncc2)ccc1Cl
inactive: SNB-19 CNS 23.5% | CAKI-1 renal 11.5%
active: HCT-15 colon 5.28% | HT29 colon -64% | U251 CNS -82.2% | PC-3 prostate -23% | SK-MEL-5 melanoma -97.8% | UACC-62 melanoma -76.1% | LOX IMVI melanoma -64.2% | SK-MEL-28 melanoma -18.6% | SK-MEL-2 melanoma -71.2% | SN12C renal 7.22% | UO-31 renal 7.94% | TK-10 renal 2.65% | ACHN renal 6.54% | A498 renal -5.17% | CCRF-CEM leukemia -9.68% | MOLT-4 leukemia -26.3%

COc1ccc(-c2nc(N3CCCC3=O)sc2Br)cc1OC
inactive: HCT-15 colon 89.8% | HT29 colon 82.7% | SNB-19 CNS 93.8% | U251 CNS 96.7% | PC-3 prostate 101% | SK-MEL-5 melanoma 89.8% | UACC-62 melanoma 90% | LOX IMVI melanoma 100% | SK-MEL-28 melanoma 102% | SK-MEL-2 melanoma 86.5% | SN12C renal 104% | UO-31 renal 93.6% | TK-10 renal 94.1% | ACHN renal 93% | CAKI-1 renal 99.4% | A498 renal 88.3% | CCRF-CEM leukemia 96.4% | MOLT-4 leukemia 93.8%

O=S(=O)(c1ccc(OCCO)cc1)c1ccc(OCCO)cc1
active: CCRF-CEM leukemia -21.9%
inactive: HCT-15 colon 99% | HT29 colon 97.6% | SNB-19 CNS 108% | U251 CNS 93.2% | PC-3 prostate 85% | SK-MEL-5 melanoma 89.7% | UACC-62 melanoma 101% | LOX IMVI melanoma 105% | SK-MEL-28 melanoma 79% | EKVX NSCLC 108% | SN12C renal 106% | UO-31 renal 80.6% | TK-10 renal 94.6% | ACHN renal 102% | CAKI-1 renal 98.9% | A498 renal 107% | MOLT-4 leukemia 83.2%

COc1cc(-c2nn(-c3cccc(NC(=O)c4ccccc4)c3)cc2-c2ccncc2)ccc1Cl
active: HT29 colon 2.03% | SK-MEL-5 melanoma -49.4% | SK-MEL-2 melanoma -42.5% | A498 renal -23.2% | CCRF-CEM leukemia 2.06% | MOLT-4 leukemia 0.658%
inactive: HCT-15 colon 19.2% | SNB-19 CNS 50% | U251 CNS 13.5% | PC-3 prostate 10.5% | UACC-62 melanoma 32.5% | LOX IMVI melanoma 17.4% | SK-MEL-28 melanoma 34.4% | SN12C renal 28.8% | UO-31 renal 29.8% | TK-10 renal 31% | ACHN renal 32.3% | CAKI-1 renal 40.6%

COc1ccc(OC)c(C2OC(c3ccc4ccccc4c3O)=NN2C(C)=O)c1 (centres undefined)
inactive: HCT-15 colon 62% | HT29 colon 61.1% | SNB-19 CNS 81.1% | U251 CNS 83.3% | PC-3 prostate 59.3% | SK-MEL-5 melanoma 58.4% | UACC-62 melanoma 69.1% | LOX IMVI melanoma 63.9% | SK-MEL-28 melanoma 78.6% | SK-MEL-2 melanoma 60.7% | SN12C renal 80.6% | UO-31 renal 63.4% | ACHN renal 69.5% | CAKI-1 renal 87.6% | A498 renal 37.4% | CCRF-CEM leukemia 69.2% | MOLT-4 leukemia 61.8%

Nc1cc2c(cc1C(=O)c1cccc(F)c1)OCCO2
inactive: HCT-15 colon 93.9% | HT29 colon 100% | SNB-19 CNS 97.1% | U251 CNS 94% | PC-3 prostate 94.9% | SK-MEL-5 melanoma 109% | UACC-62 melanoma 104% | LOX IMVI melanoma 95.6% | SK-MEL-28 melanoma 105% | EKVX NSCLC 92.5% | SN12C renal 90.1% | UO-31 renal 68.8% | TK-10 renal 94% | ACHN renal 105% | CAKI-1 renal 88.4% | A498 renal 96.5%

Cc1ccc2ccccc2c1C[n+]1ccccc1
inactive: HCT-15 colon 107% | HT29 colon 92% | SNB-19 CNS 101% | U251 CNS 83.6% | PC-3 prostate 83.4% | SK-MEL-5 melanoma 110% | UACC-62 melanoma 99.8% | LOX IMVI melanoma 94.5% | SK-MEL-28 melanoma 110% | EKVX NSCLC 58.2% | SN12C renal 98.4% | UO-31 renal 84% | TK-10 renal 88.4% | ACHN renal 106% | CAKI-1 renal 92.8% | A498 renal 79.3%

COC(=O)C(Sc1ccc(Cl)cc1)C1SC(=S)N(Cc2ccccc2)C1=O (centres undefined)
inactive: HCT-15 colon 73.9% | HT29 colon 111% | SNB-19 CNS 92.6% | U251 CNS 90.3% | PC-3 prostate 97.4% | SK-MEL-5 melanoma 101% | UACC-62 melanoma 99.1% | LOX IMVI melanoma 74.9% | SK-MEL-28 melanoma 109% | SK-MEL-2 melanoma 96.3% | SN12C renal 82.3% | UO-31 renal 60.2% | TK-10 renal 115% | ACHN renal 97.6% | CAKI-1 renal 100% | A498 renal 102% | CCRF-CEM leukemia 20.5% | MOLT-4 leukemia 62.1%

O=C(Nc1cccc(-n2cc(-c3ccncc3)c(-c3ccc(Cl)c(O)c3)n2)c1)c1ccccc1
inactive: HCT-15 colon 58.2% | HT29 colon 53.5% | SNB-19 CNS 99.7% | U251 CNS 75.4% | PC-3 prostate 50.3% | SK-MEL-5 melanoma 59.4% | UACC-62 melanoma 68.3% | LOX IMVI melanoma 68.5% | SK-MEL-28 melanoma 48.1% | SK-MEL-2 melanoma 67.9% | SN12C renal 79.3% | UO-31 renal 83.1% | TK-10 renal 109% | ACHN renal 53.2% | CAKI-1 renal 90.3% | A498 renal 72.3% | CCRF-CEM leukemia 67.5% | MOLT-4 leukemia 69.5%
